# Experimental data from PubChem BioAssay AID588405 (Sanford-Burnham Center for Chemical Genomics, 2011).
# Values joined by “and” are separate entries in the source; they are usually repeats but may differ in a detail not shown here. Equal values may be shown once. The campaign covered roughly 360,000 compounds. About 6,200 (1.7%) were called active. Many of the other results were omitted from the sample, so actives are more common in it than they were. Unmarked numbers belong to inactive results.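 How the source made its calls: active means inhibition of at least 50% at 20 µM; inactive means the rest.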
# Experiment: inhibition of PEG-3 promoter activity – cell-based, HeLa, luciferase luminescence, primary screen (AID 588405)
# Conditions: HeLa PEG-Prom luciferase reporter, overnight, at 20 µM, stronger effect = higher value
row,Structure (SMILES),inhibition
1,Cc1ccccc1NC(=O)Cc1nc(COC(=O)c2ccc(C(F)(F)F)cc2)cs1,-7.19%
2,CNC(=O)c1cccc2nc3ccccc3nc12,6.22%
3,CC1(C(=O)Nc2ccc3c(c2)OCCO3)CCN1C(=O)Cc1cc(F)ccc1F (stereo not drawn),2.13%
4,Cc1cc(O)ccc1-c1cc(C(=O)NCc2cc(C(F)(F)F)cc(C(F)(F)F)c2)[nH]n1,5.2%
5,Cc1c(C(=O)NCC2CC2)sc(=O)n1Cc1cccc(F)c1,-1.67%
6,COc1ccc(-c2[nH]ncc2CN(C)Cc2cccnc2)c(F)c1,9.62%
7,CN(C)C(=S)Nc1ccc(Br)cc1Cl,4.24%
8,CN(C(=O)CCN1C(=O)/C(=C/c2ccccc2F)SC1=S)C1CCS(=O)(=O)C1 (stereo not drawn),6.96%
9,CC(C)(C)S(=O)N1Cc2cc(C(=O)NCCCN3CCOCC3)nc(-c3cccc(-c4cc5ccccc5o4)c3)c2[C@H]1CCO (stereo partly drawn),-6.92%
10,Nc1nonc1-n1nnc(C(=O)N/N=C\c2ccncc2)c1CN1CCCCC1,23.4%
11,COc1ccccc1N1CCN(/N=C\C(Br)=C\c2ccccc2)CC1,-183%
12,Fc1ccc(-c2ccc(NCCN3CCOCC3)nn2)cc1,-96.4%
13,CCOC(=O)c1cn(CC)c2cc(F)c(F)cc2c1=O,-7.48%
14,COc1ccc(-c2cc(NC=O)c3ncc(-c4ccccc4)n3c2)cc1OC,49.4%
15,COc1cccc(/C=N/Nc2cc(C)nc(-c3ccccc3O)n2)c1O,79.9% (active)
16,CC(C)Oc1cc(F)ccc1-c1cc(C(=O)Nc2cccc(Cl)c2)[nH]n1,-14.2%
17,O=S(=O)(c1ccccc1)N1CCC(c2ccccc2)CC1,6.2%
18,O=C(Cc1cccc2ccccc12)NNC(=O)Nc1ccc(Cl)cc1,-102%
19,O=C(/C=C/c1ccc(Cl)c([N+](=O)[O-])c1)c1cccnc1,105% (active)
20,COc1ccc(-c2[nH][nH]c(=O)c2NC(=O)c2ccc([N+](=O)[O-])cc2)cc1,9.48%
21,O=C1N=C2SCCN2/C1=C\c1c(Cl)cccc1Cl,2.52%
22,COc1cccc(CNCCc2c[nH]c3ccccc23)c1OCc1ccccc1F,92.7% (active)
23,COc1ccc(OC)c(C(O)c2nc3ccccc3n2C)c1 (stereo not drawn),0.26%
24,Cc1cccn2c(=O)c3cc(C(=O)NC4CCCCC4)sc3nc12,-45%

row,Structure (SMILES),inhibition
1,CS/C(=C\C(=O)c1ccco1)Nc1ccccc1Cl,-49.5%
2,COCCCNC(=S)N(CCN(C)C)Cc1cc2cc3c(cc2[nH]c1=O)OCCO3,2.51%
3,COc1ccc(-c2nnc(SC(C)C(=O)NC3CC3)o2)cc1 (stereo not drawn),-27.6%
4,O=C(/C=C/c1ccc(OCc2c(F)cccc2Cl)cc1)N1CCOCC1,-42.8%
5,Cc1cc(C)nc(S/C=C/C(=O)c2ccccc2)n1,109% (active)
6,COc1ccc(NS(=O)(=O)c2cc3c(cc2C)N(C(C)=O)CCO3)cc1,9.24%
7,Cc1cc(NC(=O)CSc2ncc(C(F)(F)F)cc2Cl)no1,5.97%
8,COc1ccc(CNC(=O)c2ccc(-c3cccnc3)c3ccoc23)cc1OC,10.8%
9,Cc1ccc(NC(=S)NC(NC(=O)Cc2cccc3ccccc23)C(Cl)(Cl)Cl)cc1 (stereo not drawn),105% (active)
10,CCCS(=O)(=O)NC(=O)C1(C)CCN(C(=O)c2sccc2C)C1 (stereo not drawn),-4.46%
11,CCOC(=O)c1c(-c2ccccc2)oc2cc(Br)c(O)c(C=O)c12,69.1% (active)
12,C/C(=N/Nc1nc(-c2ccccc2)c(CC(=O)O)s1)c1ccccc1,-245%
13,NC(c1csc(NC(=O)Nc2cccc(C(F)(F)F)c2)n1)C1CCCCC1 (stereo not drawn),111% (active)
14,CCCc1nc2c([nH]1)C(c1cccnc1)C(C#N)=C(N)O2 (stereo not drawn),-0.33%
15,O=C(NCc1ccc(F)cc1)c1cc(C2CCCCN2C(=O)C2CCCCC2)on1 (stereo not drawn),2.91%
16,CCCCSc1[nH]c(=O)c(C(=O)OCC)cc1C#N,3.02%
17,COc1ccc(NC(=O)CN2C(=O)NC(C)(c3ccccc3)C2=O)cn1 (stereo not drawn),1.66%
18,COc1ccc(CCNC(=O)Nc2ccc3c(c2)c(=O)n(C)n3C)cc1OC,-7.49%
19,COc1ccc(C)cc1NC(=O)c1[nH]c(C)c(C(C)=O)c1C,4.55%
20,Cc1cc(C(=O)COC(=O)CNC(=O)c2ccc(F)cc2)c(C)n1Cc1ccco1,-257%
21,CC12CCC(C(=O)N(NC(=O)c3ccccc3O)C1=O)C2(C)C (stereo not drawn),53.1% (active)
22,CCOC(=O)Cc1csc(NC(=O)COc2ccc3c(C)cc(=O)oc3c2)n1,-3.01%
23,O=C(NC(c1ccc(Cl)cc1)c1cnccn1)C1CCN(Cc2ccc(Cl)cc2)CC1 (stereo not drawn),6.83%
24,Cc1cc(Br)ccc1NC(=O)c1cnc(N2CCN(c3ccccn3)CC2)c2ccccc12,64.2% (active)

row,Structure (SMILES),inhibition
1,Cc1ccc(-c2nn(-c3ccccc3)cc2/C=C2\SC(=S)N(CCCCCC(=O)O)C2=O)o1,-22.9%
2,O=C(C=CC(=O)Nc1ccc(F)cc1F)Nc1ccc(F)cc1F,14.9%
3,O=C(Nc1ccc2c(c1)OCCO2)C(C1CC1)N1CCC(Cc2ccccc2)CC1 (stereo not drawn),-10.2%
4,CC(=NNC(=S)N1CCCCCC1)c1ccccn1,-62.9%
5,CCN(CC(=O)NC1CCS(=O)(=O)C1)c1nc(-c2cccnc2)nc2ccccc12 (stereo not drawn),-4.15%
6,Cc1nc2c(OCC(=O)C(C)(C)C)cccn2c1N(C)Cc1cccs1,-4.66%
7,CCN(CC)C(=O)CC(c1ccc2c(c1)OCO2)c1c(OC)cc(OC)c2c(-c3ccccc3)cc(=O)oc12 (stereo not drawn),7.97%
8,c1ccc2c(CCN3CCNC[C@H]3Cc3cccc4ccccc34)cccc2c1,-8.29%
9,CC(=O)c1cccc(-c2cnc3c(NC=O)cc(-c4ccc(N5CCN(C)CC5)cc4)cn23)c1,-143%
10,O=C(NCCN1CCOCC1)c1ccc2c(c1)N(Cc1cccc(Cl)c1)C(=O)c1ccccc1S2(=O)=O,23.8%
11,COc1ccc(OC)c(NC(=O)N[C@H](Cc2ccccc2)C(=O)NN)c1,9.08%
12,CN(C)CCN(C(=O)C1=COCCO1)c1nc2ccc(Cl)cc2s1,-91.5%
13,COc1cccc(NC(=O)Nc2ccc(F)cc2)c1,-212%
14,CSc1ccc(-c2c(C#N)c(N)nc3c2c(C)nn3-c2ccccc2)cc1,76.2% (active)
15,CSc1ccccc1NC(=O)COC(=O)CCCOc1ccc(C)cc1,8.63%
16,CCCCN(C=O)c1c(CC)nc2c(OCc3ccccc3C(=O)OC)cccn12,13.7%
17,Cc1cc(Cl)ccc1-c1nc(NCCN(C)C)nc2ccsc12,5.65%
18,O=C(CCN1C(=O)[C@@H]2Cc3ccccc3CN2C1=O)NCc1ccccc1,4.93%
19,O=C(Nc1ccccc1Cl)/C(Cl)=C(\Cl)S(=O)c1ccccc1 (stereo not drawn),108% (active)
20,CC[C@]12c3[nH]c4ccc(Cl)cc4c3CCN1C(=O)[C@@H](CC(=O)NCCN1CCOCC1)C[C@@H]2C(=O)N1CCN(C(=O)C2CC2)CC1,-0.39%
21,CC1=C(C(=O)N(C(C)C)C(C)C)CC(CC(=O)NCCCCc2ccccc2)C(=O)N1CCC1=CCCCC1 (stereo not drawn),18.7%
22,Cc1nc(Nc2ccc3c(c2)OCCO3)c2nnn(Cc3ccccc3Cl)c2n1,54.7% (active)
23,Cc1ccc(C)c(S(=O)(=O)N2CCN(C(=O)Nc3ccccc3)CC2)c1,5.32%
24,CC(C)c1cccc(C(C)C)c1Nc1cn[nH]c1,9.45%

row,Structure (SMILES),inhibition
1,CCOC(=O)/C(=C\c1ccc([N+](=O)[O-])cc1)C(=O)c1cc(C(C)=O)c(Nc2ccccc2)s1,106% (active)
2,COc1ccc(C(=O)/C=C/Nc2ccccn2)cc1,63% (active)
3,COc1cc(C(O)c2nc(-c3cnn(C)c3)cs2)ccc1F (stereo not drawn),9.83%
4,CCNC(=S)NNC(=O)c1ccc2ncccc2c1,-28.3%
5,COC(c1ccccc1)(c1ccccc1)C(Oc1nc(C)cc(C)n1)C(=O)O (stereo not drawn),19%
6,Cc1c(C(=O)Nc2cccc(Cl)c2)cn2c(nc3ccccc32)c1C#N,60.9% (active)
7,CN(CCOc1ccc(CC2SC(=O)NC2=O)cc1)c1ccccn1 (stereo not drawn),-26.7% and -30.1%
8,COc1ccc(CC(N)c2csc(NC(=O)Cc3ccccc3)n2)cc1 (stereo not drawn),49.7%
9,O=C1/C(=C\c2ccccc2Cl)SC(=S)N1CCC(=O)N1CCCc2ccccc21,105% (active)
10,O=C(O)c1ccc(N/N=C/c2ccc3ncccc3c2)cc1,70.7% (active)
11,COc1ccc(OCC(O)CNCCNc2nccc(C(F)(F)F)n2)cc1 (stereo not drawn),1.34%
12,CCC1CCCCN1CCCNC(=O)c1cc2c(Cl)nc3ccccc3c2s1 (stereo not drawn),100% (active)
13,CCOC(=O)c1[nH]c2ccccc2c1N=C(C)N(CC)CC,12.3%
14,CC1=C(C(=O)N2CCOCC2)CC(CC(=O)NCCCN(C)C)C(=O)N1Cc1ccc(C(C)(C)C)cc1 (stereo not drawn),-10.2%
15,C=C(C)COc1ccc(-c2ncncc2-c2ccc(OC)cc2)c(O)c1,-25.6%
16,O=C(Nc1ccc2ccccc2c1[N+](=O)[O-])c1ccccc1,-223%
17,O=C(Nc1cccc2ccccc12)NC1CC1,6.64%
18,COCCNC(=O)C1(C)CCCN(Cc2cccc(F)c2)C1 (stereo not drawn),1.57%
19,CN1OC[C@@H]2CN(C(=O)c3cccnc3)[C@H](c3ccc(N4CCCCC4)cc3)C[C@@H]21,-11.6%
20,NS(=O)(=O)c1ccc(N=Nc2c(O)[nH]c3ccc(Br)cc23)cc1,98.7% (active)
21,CC(C)C(C)NC(=O)COc1nc2ccccc2nc1N(C)C1CCCCC1 (stereo not drawn),2.14%
